# Like-named read-outs stand apart in the source and are kept apart here.
# How the values were obtained:
# GRK7 = details: concentration: 1 μM, replicates: in singlicate; n = 1
# GSK3A = details: concentration: 1 μM, replicates: in singlicate; n = 1
# GSK3B = details: n = 1
# HASPIN = test system: T1, HASPIN; details: concentration: 1 μM, replicates: in singlicate; n = 1
# T1 construct: gene GSG2
# HCK = details: concentration: 1 μM, replicates: in singlicate; n = 1
# HIPK1 = details: concentration: 1 μM, replicates: in singlicate; n = 1
# HIPK2 = details: concentration: 1 μM, replicates: in singlicate; n = 1
# HIPK3 = details: concentration: 1 μM, replicates: in singlicate; n = 1
# HIPK4 = details: concentration: 1 μM, replicates: in singlicate; n = 1
# HPK1 = details: concentration: 1 μM, replicates: in singlicate; n = 1
# HUNK = details: concentration: 1 μM, replicates: in singlicate; n = 1
# ICK = details: concentration: 1 μM, replicates: in singlicate; n = 1
# IGF1R = details: concentration: 1 μM, replicates: in singlicate; n = 1
# IKK-alpha = test system: T2, IKK-alpha; details: concentration: 1 μM, replicates: in singlicate; n = 1
# T2 construct: gene CHUK
# IKK-beta = test system: T3, IKK-beta; details: concentration: 1 μM, replicates: in singlicate; n = 1
# T3 construct: gene IKBKB
# IKK-epsilon = test system: T4, IKK-epsilon; details: concentration: 1 μM, replicates: in singlicate; n = 1
# T4 construct: gene IKBKE
# INSRR = details: concentration: 1 μM, replicates: in singlicate; n = 1
# INSR = details: concentration: 1 μM, replicates: in singlicate; n = 1
# IRAK1 = details: concentration: 1 μM, replicates: in singlicate; n = 1
# IRAK3 = details: concentration: 1 μM, replicates: in singlicate; n = 1
# [1] = concentration: 1 μM, replicates: in singlicate
# 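Further: KINOMEscan kinase panel screen.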
structure (smiles),measurement,setting,value
Cc1cccc(-c2nc(-c3ccc(S(C)(=O)=O)cc3)sc2-c2ccnc(NCCc3ccccc3)c2)c1,%Inh,GRK7,7%
same,%Inh,GSK3A,0%
same,%Inh,GSK3B; [1],0%
same,%Inh,HASPIN,42%
same,%Inh,HCK,0%
same,%Inh,HIPK1,15%
same,%Inh,HIPK2,0%
same,%Inh,HIPK3,6%
same,%Inh,HIPK4,8%
same,%Inh,HPK1,11%
same,%Inh,HUNK,0%
same,%Inh,ICK,0%
same,%Inh,IGF1R,15%
same,%Inh,IKK-alpha,0%
same,%Inh,IKK-beta,8%
same,%Inh,IKK-epsilon,0%
same,%Inh,INSRR,3%
same,%Inh,INSR,7%
same,%Inh,IRAK1,17%
same,%Inh,IRAK3,0%
CC1=C(C(=O)Nc2cc3cn[nH]c3cc2F)C(c2ccc(C(F)(F)F)cc2)CC(=O)N1 (stereo not shown) [GSK429286],%Inh,GRK7,0%
same,%Inh,GSK3A,10%
same,%Inh,GSK3B; [1],24%
same,%Inh,HASPIN,0%
same,%Inh,HCK,0%
same,%Inh,HIPK1,0%
same,%Inh,HIPK2,0%
same,%Inh,HIPK3,13%
same,%Inh,HIPK4,0%
same,%Inh,HPK1,29%
same,%Inh,HUNK,20%
same,%Inh,ICK,13%
same,%Inh,IGF1R,0%
same,%Inh,IKK-alpha,0%
same,%Inh,IKK-beta,56%
same,%Inh,IKK-epsilon,5%
same,%Inh,INSRR,0%
same,%Inh,INSR,0%
same,%Inh,IRAK1,31%
same,%Inh,IRAK3,5%
Cc1cccc(-c2nc(Nc3ccncc3)c3ccccc3n2)n1 [GW855857],%Inh,GRK7,0%
same,%Inh,GSK3A,4%
same,%Inh,GSK3B; [1],0%
same,%Inh,HASPIN,26%
same,%Inh,HCK,11%
same,%Inh,HIPK1,41%
same,%Inh,HIPK2,0%
same,%Inh,HIPK3,0%
same,%Inh,HIPK4,19%
same,%Inh,HPK1,9%
same,%Inh,HUNK,0%
same,%Inh,ICK,0%
same,%Inh,IGF1R,0%
same,%Inh,IKK-alpha,0%
same,%Inh,IKK-beta,0%
same,%Inh,IKK-epsilon,0%
same,%Inh,INSRR,0%
same,%Inh,INSR,7%
same,%Inh,IRAK1,0%
same,%Inh,IRAK3,21%
Cc1nnc(-c2ccc3occ(-c4ccc(S(C)=O)cc4)c3c2)[nH]1 (stereo not shown),%Inh,GRK7,6%
same,%Inh,GSK3A,86%
same,%Inh,GSK3B; [1],75%
same,%Inh,HASPIN,25%
same,%Inh,HCK,0%
same,%Inh,HIPK1,69%
same,%Inh,HIPK2,84%
same,%Inh,HIPK3,81%
same,%Inh,HIPK4,36%
same,%Inh,HPK1,0%
same,%Inh,HUNK,0%
same,%Inh,ICK,0%
same,%Inh,IGF1R,0%
same,%Inh,IKK-alpha,26%
same,%Inh,IKK-beta,20%
same,%Inh,IKK-epsilon,0%
same,%Inh,INSRR,0%
same,%Inh,INSR,4%
same,%Inh,IRAK1,0%
same,%Inh,IRAK3,66%
O=C(Nc1n[nH]c2nc(-c3nccs3)c(Br)cc12)C1CC1 [SB-742251],%Inh,GRK7,0%
same,%Inh,GSK3A,89%
same,%Inh,GSK3B; 1 µM,39%
same,%Inh,HASPIN,11%
same,%Inh,HCK,0%
same,%Inh,HIPK1,0%
same,%Inh,HIPK2,0%
same,%Inh,HIPK3,0%
same,%Inh,HIPK4,0%
same,%Inh,HPK1,48%
same,%Inh,HUNK,0%
same,%Inh,ICK,61%
same,%Inh,IGF1R,0%
same,%Inh,IKK-alpha,54%
same,%Inh,IKK-beta,49%
same,%Inh,IKK-epsilon,1%
same,%Inh,INSRR,0%
same,%Inh,INSR,2%
same,%Inh,IRAK1,64%
same,%Inh,IRAK3,4%
COc1ccc2nc(-c3cccc(C)n3)nc(Nc3ccncc3)c2c1 [GSK204919],%Inh,GRK7,0%
same,%Inh,GSK3A,0%
same,%Inh,GSK3B; [1],19%
same,%Inh,HASPIN,15%
same,%Inh,HCK,0%
same,%Inh,HIPK1,0%
same,%Inh,HIPK2,0%
same,%Inh,HIPK3,11%
same,%Inh,HIPK4,0%
same,%Inh,HPK1,28%
same,%Inh,HUNK,9%
same,%Inh,ICK,0%
same,%Inh,IGF1R,0%
same,%Inh,IKK-alpha,0%
same,%Inh,IKK-beta,22%
same,%Inh,IKK-epsilon,3%
same,%Inh,INSRR,0%
same,%Inh,INSR,0%
same,%Inh,IRAK1,4%
same,%Inh,IRAK3,0%
Fc1cc(Cl)ccc1Nc1ccnc2cc(-c3ccc(CN4CCCCC4)o3)ccc12 [GW560116],%Inh,GRK7,0%
same,%Inh,GSK3A,0%
same,%Inh,GSK3B; [1],0%
same,%Inh,HASPIN,32%
same,%Inh,HCK,0%
same,%Inh,HIPK1,0%
same,%Inh,HIPK2,0%
same,%Inh,HIPK3,1%
same,%Inh,HIPK4,0%
same,%Inh,HPK1,14%
same,%Inh,HUNK,9%
same,%Inh,ICK,0%
same,%Inh,IGF1R,24%
same,%Inh,IKK-alpha,0%
same,%Inh,IKK-beta,0%
same,%Inh,IKK-epsilon,20%
same,%Inh,INSRR,0%
same,%Inh,INSR,0%
same,%Inh,IRAK1,22%
same,%Inh,IRAK3,0%
COc1ccccc1-c1ccc2c(NC(=O)C3CC3)n[nH]c2n1 [SB-711239],%Inh,GRK7,0%
same,%Inh,GSK3A,6%
same,%Inh,GSK3B; 1 µM,0%
same,%Inh,HASPIN,41%
same,%Inh,HCK,0%
same,%Inh,HIPK1,0%
same,%Inh,HIPK2,0%
same,%Inh,HIPK3,1%
same,%Inh,HIPK4,0%
same,%Inh,HPK1,41%
same,%Inh,HUNK,16%
same,%Inh,ICK,0%
same,%Inh,IGF1R,0%
same,%Inh,IKK-alpha,64%
same,%Inh,IKK-beta,0%
same,%Inh,IKK-epsilon,24%
same,%Inh,INSRR,1%
same,%Inh,INSR,0%
same,%Inh,IRAK1,15%
same,%Inh,IRAK3,9%
COc1ccc(CNC(=O)NC2CCN(c3ccnc(Nc4cc(OC)c(OC)c(OC)c4)n3)C2)cc1 (stereo not shown) [GSK1379748],%Inh,GRK7,0%
same,%Inh,GSK3A,7%
same,%Inh,GSK3B; [1],0%
same,%Inh,HASPIN,38%
same,%Inh,HCK,0%
same,%Inh,HIPK1,0%
same,%Inh,HIPK2,8%
same,%Inh,HIPK3,33%
same,%Inh,HIPK4,0%
same,%Inh,HPK1,53%
same,%Inh,HUNK,3%
same,%Inh,ICK,8%
same,%Inh,IGF1R,0%
same,%Inh,IKK-alpha,0%
same,%Inh,IKK-beta,0%
same,%Inh,IKK-epsilon,20%
same,%Inh,INSRR,0%
same,%Inh,INSR,0%
same,%Inh,IRAK1,63%
same,%Inh,IRAK3,63%
COc1cccc(NC(=O)NC2CCN(c3ccnc(Nc4ccc(F)cc4)n3)C2)c1 (stereo not shown) [GSK1379721],%Inh,GRK7,0%
same,%Inh,GSK3A,21%
same,%Inh,GSK3B; [1],10%
same,%Inh,HASPIN,0%
same,%Inh,HCK,0%
same,%Inh,HIPK1,0%
same,%Inh,HIPK2,0%
same,%Inh,HIPK3,7%
same,%Inh,HIPK4,0%
same,%Inh,HPK1,59%
same,%Inh,HUNK,13%
same,%Inh,ICK,25%
same,%Inh,IGF1R,0%
same,%Inh,IKK-alpha,0%
same,%Inh,IKK-beta,0%
same,%Inh,IKK-epsilon,15%
same,%Inh,INSRR,0%
same,%Inh,INSR,14%
same,%Inh,IRAK1,12%
same,%Inh,IRAK3,0%
O=S(=O)(c1ccc(-c2ccnc3[nH]ccc23)cc1)N1CCCC1 [GSK846226],%Inh,GRK7,0%
same,%Inh,GSK3A,15%
same,%Inh,GSK3B; [1],16%
same,%Inh,HASPIN,12%
same,%Inh,HCK,0%
same,%Inh,HIPK1,45%
same,%Inh,HIPK2,0%
same,%Inh,HIPK3,48%
same,%Inh,HIPK4,23%
same,%Inh,HPK1,25%
same,%Inh,HUNK,0%
same,%Inh,ICK,0%
same,%Inh,IGF1R,0%
same,%Inh,IKK-alpha,29%
same,%Inh,IKK-beta,94.3%
same,%Inh,IKK-epsilon,31%
same,%Inh,INSRR,0%
same,%Inh,INSR,0%
same,%Inh,IRAK1,8%
same,%Inh,IRAK3,22%
